Data from PubChem BioAssay.
Active and inactive are the calls of the source.

Experiments:
[1] = test system: Human papillomavirus type 1a protein E7 (residues 44-93); assay: HPV1a E7 fragment binders on microarrays, primary screen, biochemical, small-molecule microarray, residues 44-93, 635 nm fluorescence (AID 1108); details: small-molecule microarray binding, fluorescence 635 nm; higher = more signal;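 also: E7 fragment applied at 1 µg/mL in TBST for 1 h at 4 C; score combines spot fluorescence with its signal to noise ratio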
[2] = modulators of HCV replicon luciferase signal, primary screen, HCV replication inhibitor project, Huh7 cells, luciferase reporter (AID 1109); details: 48 h, higher = more signal;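 also: huh7 hepatoma cells harbouring a luciferase neomycin HCV replicon reporter; luciferase luminescence as measure of HCV replicon replication; test concentration not given here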
[3] = target: Left-right determination factor 2 (Homo sapiens) (UniProt O00292); assay: LEFTY2 binders on small-molecule microarrays, primary screen, biochemical, small-molecule microarray, 635 nm fluorescence scan (AID 1110); details: LEFTY2 binding, higher = more signal
Sequence of Left-right determination factor 2 (Homo sapiens) (O00292 whole entry, looked up): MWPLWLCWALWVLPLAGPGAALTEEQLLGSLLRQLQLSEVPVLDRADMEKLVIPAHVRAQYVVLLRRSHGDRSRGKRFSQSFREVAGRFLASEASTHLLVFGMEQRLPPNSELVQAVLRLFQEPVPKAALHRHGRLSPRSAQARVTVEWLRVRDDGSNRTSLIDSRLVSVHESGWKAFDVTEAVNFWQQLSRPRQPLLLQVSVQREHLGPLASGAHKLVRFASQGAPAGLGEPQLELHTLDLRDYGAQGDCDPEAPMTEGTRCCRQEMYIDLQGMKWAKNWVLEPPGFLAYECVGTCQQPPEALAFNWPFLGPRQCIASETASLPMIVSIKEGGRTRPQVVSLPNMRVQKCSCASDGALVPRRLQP

[4] = target: Calmodulin-1 (Homo sapiens) (UniProt P0DP23); assay: CALM1 binders on microarrays, EGTA buffer, profiling panel, biochemical, small-molecule microarray, Cy5-labelled CALM1 (AID 1111); details: Cy5-CALM1 binding fluorescence, higher = more signal;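 also: labelled calmodulin applied in Tris saline Tween buffer holding calcium plus EGTA and DTT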
[5] = target: Calmodulin-1 (Homo sapiens) (UniProt P0DP23); assay: calcium-bound CALM1 binders on microarrays, profiling panel, artefact control for SMM control-protein annotation, biochemical, small-molecule microarray, Cy5-labelled CALM1, plus calcium (AID 1112); details: Cy5-CALM1 binding fluorescence, higher = more signal;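 also: score merges spot fluorescence with signal to noise from triplicate slides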
[6] = small-molecule microarray binders of probe aWnt5a, primary screen, biochemical, biotinylated probe, 635/667 nm fluorescence (AID 1113); details: higher = more signal;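 also: score merges 667 nm fluorescence intensity with signal-to-noise per printed feature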
[7] = small-molecule microarray binders of probe aShh, primary screen, biochemical, biotinylated probe, 635/667 nm fluorescence (AID 1114); details: higher = more signal;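 also: probe is biotin-labelled aShh protein from a stem cell growth factor screen; measures binding of labelled protein to compounds printed on the slide; score merges feature fluorescence at 667 nm with signal-to-noise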
[8] = small-molecule microarray binders of probe aNog, primary screen, biochemical, biotinylated probe, 635/667 nm fluorescence (AID 1115); details: higher = more signal;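 also: probe is biotinylated aNog protein used at 0.15 µg/mL for 1 h at 4 C; z-score combines 667 nm fluorescence of each spot with its signal to noise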
[9] = target: Torsin-1A-interacting protein 1 (Homo sapiens) (UniProt Q5JTV8); assay: LAP1 binders from COS7 cell lysate, primary screen, small-molecule microarray, 635/667 nm fluorescence (AID 1116); details: COS7-hLAP1 lysate binding, 635 nm fluorescence, higher = more signal
Sequence of Torsin-1A-interacting protein 1 (Homo sapiens) (Q5JTV8 whole entry, looked up): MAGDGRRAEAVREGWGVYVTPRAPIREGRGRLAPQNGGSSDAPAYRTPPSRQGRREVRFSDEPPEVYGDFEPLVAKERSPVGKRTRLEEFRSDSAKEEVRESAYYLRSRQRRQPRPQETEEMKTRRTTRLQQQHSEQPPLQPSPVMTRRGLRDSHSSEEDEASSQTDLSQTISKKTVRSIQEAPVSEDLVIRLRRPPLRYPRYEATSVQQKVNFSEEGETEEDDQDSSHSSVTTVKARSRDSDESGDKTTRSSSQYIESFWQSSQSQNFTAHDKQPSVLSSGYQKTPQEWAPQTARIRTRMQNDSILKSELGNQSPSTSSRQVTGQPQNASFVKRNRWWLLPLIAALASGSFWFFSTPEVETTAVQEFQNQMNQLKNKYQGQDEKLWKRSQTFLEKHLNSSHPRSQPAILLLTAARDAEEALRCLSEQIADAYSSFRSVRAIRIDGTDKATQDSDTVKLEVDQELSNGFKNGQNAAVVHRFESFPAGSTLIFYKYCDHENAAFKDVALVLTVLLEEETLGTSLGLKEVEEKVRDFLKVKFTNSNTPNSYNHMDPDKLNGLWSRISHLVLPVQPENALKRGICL

[10] = target: Alpha-bungarotoxin (Bungarus multicinctus) (UniProt P60615); assay: alpha-bungarotoxin binders on microarray, profiling panel, artefact control for SMM control protein annotation, biochemical, small-molecule microarray, Alexa647 label, 635/667 nm fluorescence (AID 1117); details: alpha-BTX-A647 binding fluorescence, higher = more signal
Sequence of Alpha-bungarotoxin (Bungarus multicinctus) (P60615 whole entry, looked up): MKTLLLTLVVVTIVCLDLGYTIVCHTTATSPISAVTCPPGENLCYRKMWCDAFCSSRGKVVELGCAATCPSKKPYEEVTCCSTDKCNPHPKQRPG

[11] = target: Albumin (Bos taurus) (UniProt P02769); assay: bovine serum albumin binders on microarray, profiling panel, artefact control for SMM control protein annotation, biochemical, small-molecule microarray, Alexa647 label, 635/667 nm fluorescence (AID 1118); details: BSA-A647 binding, fluorescence 635 nm, higher = more signal;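 also: score merges 667 nm emission intensity and signal-to-noise per printed compound spot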
Sequence of Albumin (Bos taurus) (P02769 whole entry, looked up): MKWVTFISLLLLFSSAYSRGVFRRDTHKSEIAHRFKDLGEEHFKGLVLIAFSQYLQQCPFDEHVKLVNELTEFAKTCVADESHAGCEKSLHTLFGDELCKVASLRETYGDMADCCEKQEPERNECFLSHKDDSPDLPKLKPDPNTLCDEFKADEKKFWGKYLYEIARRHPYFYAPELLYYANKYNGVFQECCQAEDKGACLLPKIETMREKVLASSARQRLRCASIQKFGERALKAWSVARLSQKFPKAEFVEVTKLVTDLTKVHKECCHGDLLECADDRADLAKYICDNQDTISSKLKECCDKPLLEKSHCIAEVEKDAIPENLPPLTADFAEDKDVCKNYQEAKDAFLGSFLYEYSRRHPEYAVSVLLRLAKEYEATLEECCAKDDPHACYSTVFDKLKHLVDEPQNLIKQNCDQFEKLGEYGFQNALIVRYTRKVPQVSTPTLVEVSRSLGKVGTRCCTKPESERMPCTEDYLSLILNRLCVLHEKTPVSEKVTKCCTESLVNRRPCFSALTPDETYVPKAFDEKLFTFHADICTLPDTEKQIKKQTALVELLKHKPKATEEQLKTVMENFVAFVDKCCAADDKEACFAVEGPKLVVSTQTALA

[12] = small-molecule microarray binders of probe aXIP, primary screen, biochemical, NeuroSMM set, 635/667 nm fluorescence (AID 1119); details: higher = more signal, called active from +8 up or from −8 down;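 also: probe is the protein aXip251-270 applied at 1 µg/mL to compound-printed slides; binding of probe to printed compounds measured as 667 nm fluorescence plus signal to noise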
[13] = small-molecule binders of probe aNOTCH3, primary screen, biochemical, small-molecule microarray, 635/667 nm fluorescence (AID 1120); details: higher = more signal;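 also: probe is a biotin-tagged antibody raised against NOTCH3 rather than NOTCH3 protein; score merges spot fluorescence near 667 nm with spot signal to noise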
[14] = small-molecule binders of probe aNOTCH2, primary screen, biochemical, small-molecule microarray, 635/667 nm fluorescence (AID 1121); details: higher = more signal;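 also: score merges feature fluorescence read at 667 nm with its signal to noise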
[15] = target: Carbonic anhydrase 2 (Homo sapiens) (UniProt P00918); assay: CAII small-molecule binders, profiling panel, biochemical, small-molecule microarray, Alexa647-labelled CAII (AID 1122); details: CAII-A647 binding fluorescence, higher = more signal
[16] = COS7 lysate on small-molecule microarray, probe aHis, 635 nm (AID 1123); details: COS7 cell lysate, fluorescence, higher = more signal;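 also: z-score combines 667nm fluorescence intensity with signal-to-noise per printed compound spot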
[17] = compound binding in COS7 lysate, probe aLAP1, primary screen, cell lysate, small-molecule microarray (AID 1124); details: probe aLAP1, fluorescence, higher = more signal;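 also: lysate comes from COS7 cells expressing LAP1 and is applied at 0.3 µg/mL; score merges spot fluorescence near 667 nm with signal-to-noise over triplicate slides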
[18] = test system: Sam68 (KHDRBS1); assay: Sam68 small-molecule binders, primary screen, biochemical, small-molecule microarray, 635 nm fluorescence (AID 1125); details: small-molecule microarray binding, higher = more signal;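 also: score merges 667 nm channel intensity with signal to noise over triplicate slides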
[19] = test system: Chordin-like protein 2 (CHRDL2); assay: CHRDL2 small-molecule binders, primary screen, biochemical, small-molecule microarray, 635 nm fluorescence (AID 1126); details: small-molecule microarray binding, fluorescence 635 nm; higher = more signal;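 also: printed compound slides probed with Chrdl2 protein at 4 µg/mL for 1 h at 4 C; score merges 667 nm emission intensity with signal to noise over three replicate slides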
[20] = target: Concanavalin-A (Canavalia ensiformis) (UniProt P02866); assay: ConA small-molecule binders, primary screen, artefact control for SMM control protein annotation, biochemical, small-molecule microarray, Alexa647 label, 635 nm (AID 1127); details: ConA-A647 binding fluorescence, higher = more signal;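 also: z combines 667 nm emission intensity with signal-to-noise across three replicate slides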
Sequence of Concanavalin-A (Canavalia ensiformis) (P02866 whole entry, looked up): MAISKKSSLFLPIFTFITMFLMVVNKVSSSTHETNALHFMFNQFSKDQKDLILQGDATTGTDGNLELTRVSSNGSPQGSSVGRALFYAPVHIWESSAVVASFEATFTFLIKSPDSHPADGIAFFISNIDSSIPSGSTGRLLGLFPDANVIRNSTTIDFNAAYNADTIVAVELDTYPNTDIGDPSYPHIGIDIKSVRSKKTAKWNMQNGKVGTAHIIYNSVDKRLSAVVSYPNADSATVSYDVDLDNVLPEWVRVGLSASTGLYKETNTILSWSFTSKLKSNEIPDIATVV

Compound	composite z-score [1]	z-score [2]	composite z-score [3]	composite z-score [4]	composite z-score [5]	composite z-score [6]	composite z-score [7]	composite z-score [8]	composite z-score [9]	composite z-score [10]	composite z-score [11]	composite Z-score [12]	composite z-score [13]	composite z-score [14]	composite z-score [15]	composite z-score [16]	composite z-score [17]	composite z-score [18]	composite z-score [19]	composite z-score [20]
COC(=O)[C@@]1(Cc2ccccc2)[C@H]2c3cc(C(=O)N(C)C)n(Cc4ccccc4)c3C[C@H]2CN1C(=O)c1ccccc1	0.104	-1.13	-0.586	0.733	0.0453	0.3	1.63	0.837	0.706	0.273	0.75	0.047 (inactive)	0.184	-0.0895	0.749	1.41	-0.469	-0.0506	-0.539	0.919
CCCCCCCCCCC(O)C1C=CC2C(=O)N(c3ccccc3)C(=O)C2N1Nc1ccc([N+](=O)[O-])cc1 (stereo not given)	1.41	-2.47	-0.193	1.01	0.496	-0.0263	-0.0146	1.1	-0.105	1	0.804	0.568 (inactive)	0.216	-0.0984	0.594	1.63	0.109	1.31	-0.301	1.05
C=CCN1Cc2ccccc2C[C@]2(N=C(c3ccc(OCCCO)cc3)O[C@@H]2c2ccccc2)C1=O	1.18	-2.51	0.915	0.054	-0.83	-0.006	-0.0119	0.838	2.68	1.03	0.025	0.862 (inactive)	0.0276	0.101	0.605	2.42	0.75	1.3	1.14	1.18
O=C1C2C=CC(C(O)c3ccc(Br)cc3)N(n3cnnc3)C2C(=O)N1Cc1ccccc1 (stereo not given)	1.34	-4.38	0.329	-0.0714	0.182	-0.0236	-0.0827	0.205	0.465	0.942	0.807	-1.02 (inactive)	-0.0443	-0.0004	0.259	1.57	0.448	1.29	-0.064	1.07
COc1ccc([Si](C)(C)[C@@H]2[C@@H](CCO)O[C@]3(C(=O)N(Cc4ccccc4)c4ccc(N(C=O)c5ccccc5)cc43)[C@H]2C)cc1	-0.736	-4.14	0.391	0.194	0.841	-0.117	0.0684	-0.0036	0.301	-0.525	0.624	1.04 (inactive)	-0.159	-0.0682	0.497	0.937	0.719	0.601	-0.15	0.762
C=CCOC(=O)[C@H]1[C@@H]2C(=O)O[C@@H](c3ccccc3)[C@@H](c3ccccc3)N2[C@@H](c2ccc(OCCOC(=O)[C@@H]3C[C@@H]4C(=O)NCC(=O)N4[C@@H]3c3ccc(O)cc3)cc2)[C@]12C(=O)Nc1ccc(I)cc12	1.37	-1.59	1.04	1.56	0.341	-0.0519	0.131	-0.412	1.14	1.52	0.733	1.05 (inactive)	0.0435	-0.0583	0.647	1.71	0.888	1.3	1.09	1.14
COC(=O)C(CC#Cc1ccc2c(c1)[C@]1(C(=O)N2)[C@H](C(=O)N2CCCCCCC2)[C@H]2C(=O)O[C@H](c3ccccc3)[C@H](c3ccccc3)N2[C@@H]1c1ccccc1OCCO)C(=O)OC	1.6	-1.88	1.8	3.11	1.85	1.59	3.17	3.79	6.01	4.45	0.678	10.6 (active)	2.26	1.16	1.08	5.41	1.58	1.32	1.68	0.916
COc1ccc(CCNC(=O)[C@@]2(C)c3ccccc3C(=O)N(Cc3ccccc3)[C@H]2c2ccc(CO)cc2)cc1	1.16	-2.06	0.449	0.617	-0.703	0.0618	0.0141	0.304	1.56	1.78	0.365	0.247 (inactive)	0.178	-0.116	0.446	1.51	0.941	1.16	0.594	1.14
OCCCc1cc[n+](Cc2cccc(OC(F)(F)F)c2)cc1	1.47	0.242	0.208	0.66	0.56	-0.0758	0.199	0.134	0.925	0.718	0.589	0.755 (inactive)	0.147	-0.101	0.842	2.02	0.348	1.28	0.421	1.09
Cc1ccc(N2C(=O)c3ccccc3[C@](C)(C(=O)NCCN3CCOCC3)[C@@H]2c2ccc(CO)cc2)nc1	-0.742	0.548	-1.28	-0.597	-0.583	-0.228	0.0442	-0.244	-0.869	-1.44	-0.657	-0.559 (inactive)	-0.279	-0.14	0.494	-0.0207	0.0322	-1.39	-0.494	-0.828
